High-throughput results: PubChem BioAssay, Broad Institute
NOMO-1 viab: STK33 inhibitor candidate reducing NOMO-1 cell viability | NOMO-1 AML viability, CellTiter-Glo luminescence, 72 h | inhibition, % (concentration not given with the values) | 37,000 compounds, 7.5% hits; in the data active = inhibition above about 80%; inconclusive = no clear call, values can overlap the other calls
ROS inducer: inducers of reactive oxygen species in cancer cells | U2OS ROS induction, H2DCF-DA fluorescence | ROS induction (% of piperlongumine), % at 10 µM | AID 624156 | 46,000 compounds, 2% hits; in the data active = ROS induction above about 79%, passing the limit was not always enough; inconclusive = no clear call, values can overlap the other calls;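 note: 0% = DMSO vehicle median and 100% = reference compound median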
* marks the source's active call; other numbers are inactive results; ? = inconclusive; · = no result shown. Only a selection was taken, and hits are over-represented in it overall.

SMILES	NOMO-1 viab	ROS inducer
Cc1ccc(Cl)cc1NC(=O)Cn1cnc2ccccc2c1=O	28	-15
Cc1nnc(SCc2nc(-c3ccc(Br)cc3)no2)n1-c1ccccc1	19	20
C[C@@H]1CN([C@@H](C)CO)C(=O)c2cc(NS(=O)(=O)c3ccc(F)cc3)ccc2O[C@@H]1CN(C)Cc1ccc(C(=O)Nc2ccccc2N)cc1	110*	49
C[C@@H]1CN([C@H](C)CO)C(=O)Cc2cc(NC(=O)CCN3CCOCC3)ccc2O[C@H]1CN(C)Cc1ccc(C(=O)Nc2ccccc2N)cc1	-3	21
CNC(=O)CN(c1cc([N+](=O)[O-])ccc1OC)S(C)(=O)=O	1	-9
C[C@@H]1CN([C@@H](C)CO)C(=O)c2cc(NC(=O)Nc3ccc(F)cc3)ccc2O[C@@H]1CN(C)C(=O)Nc1cccc2ccccc12	69	-3
C[C@H]1CN([C@@H](C)CO)C(=O)Cc2cc(NS(=O)(=O)c3cn(C)cn3)ccc2O[C@H]1CN(C)Cc1ccc(Oc2ccccc2)cc1	39	89*
C[C@@H]1CN([C@H](C)CO)C(=O)c2cccc(NC(=O)c3ccc(-c4nccs4)cc3)c2O[C@@H]1CN(C)Cc1ccc(C(F)(F)F)cc1	14	23
C[C@@H]1CN([C@@H](C)CO)C(=O)c2cc(N(C)C)ccc2O[C@H]1CN(C)S(C)(=O)=O	-2	-1
C[C@@H]1CN([C@@H](C)CO)C(=O)c2cc(NC(=O)Cc3cn(C)c4ccccc34)ccc2O[C@H]1CN(C)Cc1ccc(-c2ccccc2)cc1	26	6
C[C@H](CO)N1C[C@H](C)[C@H](CN(C)S(=O)(=O)c2cn(C)cn2)Oc2ccc(NC(=O)Cn3cnnn3)cc2C1=O	17	-1
CC(C)CN(CC(C)C)c1ncnc2c1cnn2-c1ccc(Cl)cc1	·	17
C[C@@H]1CN([C@H](C)CO)C(=O)Cc2cc(NS(=O)(=O)c3ccc(F)cc3)ccc2O[C@H]1CN(C)Cc1ccc(-c2ccccc2)cc1	89*	65
Cc1ccc(C(=O)Nc2ccc(OCC(=O)O)cc2)cc1C	44	9
C=CC(C)(C)c1c2c(c(O)c3c(=O)c4ccc(O)c(O)c4oc13)C=CC(C)(C)O2	107*	-13
C[C@H]1CN([C@@H](C)CO)C(=O)c2cccc(NC(=O)Nc3ccc(C(F)(F)F)cc3)c2O[C@H]1CN(C)C(=O)Nc1ccc2c(c1)OCO2	92*	58
C[C@H](CO)N1C[C@H](C)[C@@H](CN(C)S(=O)(=O)c2ccc(Cl)cc2)Oc2c(NC(=O)C3CCOCC3)cccc2C1=O	12	-1
O=C(CSc1nnc(-c2ccncc2)n1-c1ccccc1)Nc1ccc(C(F)(F)F)cc1	17	4
Cc1cc(C(=O)Nc2cccc3c2O[C@@H](CN(C)Cc2ccc(C(=O)O)cc2)[C@H](C)CN([C@H](C)CO)C3=O)n(C)n1	-4	-5
O=C(Cn1c(NCCO)nc2ccccc21)c1cccc([N+](=O)[O-])c1	-3	12
C[C@@H]1CN([C@H](C)CO)C(=O)Cc2cc(NS(=O)(=O)c3ccc(Cl)cc3)ccc2O[C@@H]1CN(C)S(=O)(=O)c1ccc(F)cc1	27	5
Cc1ccc(-c2cc(C(F)F)n3ncc(C(=O)NCCCN4CCOCC4)c3n2)cc1	5	137*
COc1ccc(OC)c(NC(=O)CC2Sc3ccccc3NC2=O)c1 (stereo not drawn)	3	-4
C[C@H](CO)N1C[C@H](C)[C@H](CN(C)C(=O)Nc2cccc3ccccc23)Oc2c(NC(=O)Nc3ccc4c(c3)OCO4)cccc2C1=O	40	7
Cc1cc(-c2ccccc2)nc(SCc2ccccc2)c1C#N	·	2
SMILES	NOMO-1 viab	ROS inducer
COc1ccc(NC(=O)Nc2ccc3c(c2)C(=O)N([C@H](C)CO)C[C@H](C)[C@H](CN(C)C(=O)C2CCCCC2)OCCCC[C@@H](C)O3)cc1	20	26
COc1ccc(C(=O)NCCn2cc(SC(C)c3ccccc3)c3ccccc32)cc1 (stereo not drawn)	129*	10
CC1=C(C#N)C(C(F)(F)F)(C(F)(F)F)N=C(C2CCCCC2)N1	141*	6
C=C(CO)C(=O)O[C@H]1CC(=C)[C@@H]2CC(=O)[C@H](C)[C@@H]2[C@H]2OC(=O)C(=C)[C@@H]21	107*	122*
Cc1ccc(C(=O)N(C)Cc2ccccc2)cc1	·	-6
CC(=O)c1cccc(NC(=O)C(C)NS(=O)(=O)c2ccc(F)cc2)c1 (stereo not drawn)	1	0
C[C@@H]1CN([C@H](C)CO)C(=O)Cc2cc(NS(=O)(=O)c3cn(C)cn3)ccc2O[C@H]1CN(C)Cc1ccc(Oc2ccccc2)cc1	21	24
Cc1ccc(-c2cc(C(F)(F)F)n3ncc(C(=O)NCc4ccco4)c3n2)cc1	12	96*
C[C@@H]1CN([C@H](C)CO)C(=O)c2cc(NS(=O)(=O)c3cccs3)ccc2O[C@@H]1CN(C)C	2	-14
C[C@@H]1CN([C@H](C)CO)C(=O)Cc2cc(NC(=O)Nc3ccc4c(c3)OCO4)ccc2O[C@H]1CN(C)Cc1ccc(Oc2ccccc2)cc1	117*	16
COc1cccc(C2C3=C(CC(C)(C)CC3=O)Nc3ccccc3N2C(C)=O)c1 (stereo not drawn)	·	-5
CCCN(C)C[C@@H]1Oc2ncc(-c3ccc(OC)cc3)cc2C(=O)N([C@H](C)CO)C[C@@H]1C	·	58
C[C@H](CO)N1C[C@H](C)[C@H](CN(C)S(=O)(=O)c2ccc(Cl)cc2)Oc2ccc(NS(=O)(=O)c3ccc(Cl)cc3)cc2C1=O	48	14
COc1ccc(CN(C)C[C@H]2Oc3c(NC(=O)NC(C)C)cccc3C(=O)N([C@@H](C)CO)C[C@H]2C)cc1	19	72
C[C@H]1CN([C@@H](C)CO)C(=O)Cc2cc(NC(=O)Nc3ccc(F)cc3)ccc2O[C@H]1CN(C)Cc1ccc(C(F)(F)F)cc1	126*	-7
Cc1coc2c1C(=O)C(=O)c1c-2ccc2c1CCCC2(C)C	109*	-1
O=C(COC(=O)c1c(C(F)(F)F)cccc1C(F)(F)F)c1ccc(Cl)cc1	111*	-1
Cc1noc(C)c1S(=O)(=O)Nc1ccc2c(c1)C(=O)N([C@H](C)CO)C[C@H](C)[C@H](CN(C)C(=O)Nc1ccc(F)cc1)OCCCC[C@@H](C)O2	0	19
Cc1c(C(=O)O)oc2ccc(S(=O)(=O)NCCc3ccccc3)cc12	·	-5
Clc1ccc(-c2nn3c(-c4ccco4)nnc3c3ccccc23)cc1	·	3
